Source: PubChem BioAssay (NCI)
This is part of a sample that, as a whole, favours compounds with a hit. Of some 79,000 tested, about 15% had one in any assay. Calls of active or inactive are those of the source. Rule as the data show it: active = growth inhibition above about 70%; inactive = the rest.

Legend:
[1] = NCI Yeast Anticancer Drug Screen. Data for the rad50 strain (AID 155);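 also: 0% = growth of vehicle-only cultures of the same strain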; settings: S. cerevisiae rad50 strain growth inhibition; at 50.0 µM; stronger effect = higher value
Summary of the method: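 A DNA repair-deficient yeast mutant serves as the test organism; compound-induced growth inhibition is calculated against vehicle-treated cells.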

[2] = NCI Yeast Anticancer Drug Screen. Data for the mec2-1 strain (AID 157); settings: S. cerevisiae mec2-1 strain, at 50.0 µM, stronger effect = higher value
Summary of the method: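 Using mec2-1 yeast: add compound, measure growth, express inhibition versus vehicle-treated cultures.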

[3] = NCI Yeast Anticancer Drug Screen. Data for the sgs1 mgt1 strain (AID 161);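 also: 0% = growth of cultures given vehicle only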; settings: S. cerevisiae sgs1 mgt1 strain, at 50.0 µM, stronger effect = higher value
Summary of the method: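 Percent growth inhibition was derived by comparing compound-exposed mutant yeast with vehicle-exposed cultures. The strain carries alterations in DNA damage repair.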

[4] = NCI Yeast Anticancer Drug Screen. Data for the cln2 rad14 strain (AID 165);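 also: 0% = growth equal to vehicle treated cultures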; settings: S. cerevisiae cln2 rad14 strain, at 50.0 µM, stronger effect = higher value
Summary of the method: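 Yeast strain cln2 rad14, bearing defects in cell cycle control and DNA repair, serves as the test system; values reflect growth inhibition compared with vehicle.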

[5] = NCI Yeast Anticancer Drug Screen. Data for the bub3 strain (AID 167); settings: S. cerevisiae bub3 mutant strain, at 50.0 µM, stronger effect = higher value
Summary of the method: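 Inhibition values come from growth of compound-treated mutant yeast normalised to vehicle-treated controls.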

[6] = NCI Yeast Anticancer Drug Screen. Data for the mlh1 rad18 strain (AID 175); settings: S. cerevisiae mlh1 rad18 strain growth inhibition; at 50.0 µM; stronger effect = higher value
Summary of the method: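 Steps: expose repair-defective yeast to compound; measure growth; express inhibition against vehicle-treated controls.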

Measured: growth inhibition

CC[C@@H](C)C(=O)O[C@H]1[C@H](O)[C@H]2[C@@H](CN3C[C@@H](C)CC[C@H]3[C@@]2(C)O)[C@@H]2C[C@]34O[C@@]5(O)[C@@H](OC(=O)[C@](C)(O)[C@@H](C)O)CC[C@@]3(C)[C@@H]5[C@@H](OC(C)=O)[C@@H](OC(C)=O)[C@H]4[C@@]21O
inactive: [1] 8.75% | [2] 6.25% | [3] -23.6% | [4] 12.6% | [5] 4.9% | [6] 25.5%

O=c1n(CC2CO2)c2ccccc2n1CC1CS1 (stereo not given)
inactive: [1] -7.4% | [2] -36% | [3] 7% | [4] -12.8% | [5] -41.4% | [6] 1.7%

CC(C)(C)[CH2][Sn]([Cl])([CH2]C(C)(C)C)[CH2]C(C)(C)C
active: [1] 99% | [2] 99.3% | [4] 99% | [5] 99.2% | [6] 99%
inactive: [3] 21.8%

C=[CH][Sn]([CH]=C)([c]1ccccc1)[c]1ccccc1
inactive: [1] -7.5% | [2] -12.8% | [3] -14.2% | [4] -0.65% | [5] -26.8% | [6] 12.3%

CO[C@@]12[C@@H]3N[C@@H]3CN1C1=C(C(=O)C(Nc3ccc(O)cc3C)=C(C)C1=O)[C@@H]2COC(N)=O
active: [6] 71%
inactive: [1] 61% | [2] 29.1% | [3] 20% | [4] 44.4% | [5] -14.6%

CCCC(OP(=S)(OCC)OCC)c1ccc(Cl)cc1 (stereo not given)
inactive: [1] -22.5% | [2] -1.5% | [3] 2.9% | [4] -32.3% | [5] 39% | [6] -1.15%

COc1cc(C=Nc2ccc(C(=O)O)c(O)c2)ccc1N(CCCl)CCCl
inactive: [1] 60.8% | [2] 15.1% | [3] 65.2% | [4] 41% | [5] -3.95% | [6] 48.8%

Cc1ccc(C[N+](C)(C)C)cc1
inactive: [1] 10.6% | [2] -17.6% | [3] 6.7% | [4] 12.1% | [5] -10.1% | [6] 4.5%

CC(C)c1cc2c(cc1O)C1(C)CCCC(C)(C)C1=CC2=O (stereo not given)
inactive: [1] -1.65% | [2] -28.9% | [3] -8.15% | [4] -17% | [5] -5.8% | [6] -13.1%

O=C(O)CCC(=O)CCl
inactive: [1] 7% | [2] 1.35% | [3] 1.2% | [4] -12.6% | [5] 0.9% | [6] 1%

NC1CCCC[C@H]1N.N[C@@H]1CCCC[C@@H]1N.O=C(P(=O)([O-])[O-])P(=O)([O-])[O-].[Pt+4].[Pt+4]
inactive: [1] 20.2% | [2] 3.85% | [3] -13.7% | [4] 2.7% | [5] -6.6% | [6] 10.3%

CC(=O)CC(C)C(=O)O (stereo not given) (tested in a mixture with another compound)
inactive: [1] -5.9% | [2] -11% | [3] -16.6% | [4] -6.55% | [5] -5.6% | [6] -20.6%

CCN(CC)C(=O)CCNC(C)Cc1c[nH]c2ccccc12 (stereo not given)
inactive: [1] -4.1% | [2] -13.7% | [3] 39.9% | [4] 22.1% | [5] 8.85% | [6] -37.5%

ICc1nc2ccccc2[nH]1
inactive: [1] 15.6% | [2] -3.6% | [3] 3.65% | [4] -1.75% | [5] -14.5% | [6] 6.1%

OC1C2CCC1C(N1CCOCC1)CC2 (stereo not given)
inactive: [1] 0.25% | [2] 3.85% | [3] 8.05% | [4] -7.15% | [5] 18.5% | [6] 5.5%

O=C(Sc1c[nH]c(=O)[nH]c1=O)c1ccc(N(CCCl)CCCl)cc1
inactive: [1] 29.6% | [2] -18.4% | [3] 19.9% | [4] -24.8% | [5] -6.3% | [6] -1.05%

Nc1ccc2c(c1)Cc1cc(N)ccc1-2
inactive: [1] 60.2% | [2] 15.3% | [3] 57% | [4] -3.75% | [5] 37% | [6] 12.1%

CC(=O)Nc1cc([As](=O)(O)O)ccc1O
inactive: [1] 31.6% | [2] 14.3% | [3] 31.8% | [4] -28.2% | [5] 9.85% | [6] 33.8%

CC(NC(=O)c1ccccc1)N(C)[N+](=O)[O-] (stereo not given)
inactive: [1] -3.7% | [2] 4% | [3] 2.5% | [4] -13.4% | [5] 5.45% | [6] -5.55%

CNC(=O)N1CN(c2ccccc2)C2(CCN(CCCC3(c4ccc(F)cc4)OCCO3)CC2)C1=O
inactive: [1] -16% | [2] -9.5% | [3] -4.4% | [4] -8.8% | [5] 8.3% | [6] 1.05%

O=Cc1ccccc1O.[La]
inactive: [1] -7.9% | [2] -28.1% | [3] 14.1% | [4] -5.45% | [5] -7.7% | [6] 2.15%

c1ccc(-c2ccc[n+](CC[n+]3cccc(-c4ccccn4)c3)c2)nc1
inactive: [1] 0.3% | [2] -9.4% | [3] -25.4% | [4] -11.4% | [5] -0.1% | [6] 8.45%

COc1ccc(C2C=C(c3ccc4c(c3)OCO4)Oc3c2c(=O)oc2ccccc32)cc1OC (stereo not given)
inactive: [1] 11.5% | [2] 4.1% | [3] 10.1% | [4] 16.4% | [5] 22.7% | [6] 37%

COc1ccc2[nH]c3c(c2c1)CCNC3C (stereo not given)
inactive: [1] 2.3% | [2] -12.6% | [3] 2.6% | [4] -52.1% | [5] 5.4% | [6] -17.3%

CCC(Cl)COP(=O)(OCC(Cl)CC)C(CC)OP(=S)(OCC(Cl)CC)OCC(Cl)CC (stereo not given)
inactive: [1] 16.6% | [2] 11.3% | [3] 65.7% | [5] 57.5% | [6] 20.9%
active: [4] 94.8%

Fc1ccc(N=C=S)cc1
inactive: [1] -28.1% | [2] -20.2% | [3] -24.1% | [4] -9.8% | [5] -6.2% | [6] 2.2%

CC(C)(C)SCC(NC(=O)OCc1ccccc1)C(=O)O (stereo not given)
inactive: [1] 10.8% | [2] 1.7% | [3] 14.3% | [4] 18.9% | [5] 4.25% | [6] 7%

C=CCOCC1CO1 (stereo not given)
inactive: [1] 9.1% | [2] -5.1% | [3] 11.1% | [4] -8.6% | [5] -1.7% | [6] 15.8%

CCOC(=O)/C(=C\c1ccc(Cl)cc1)[Se]c1ccccc1
inactive: [1] 56.9% | [2] 5.7% | [3] 28.9% | [4] 20.6% | [5] 11.3% | [6] 43%

CNCC(C)c1ccccc1OC (stereo not given)
inactive: [1] -9.6% | [2] -6.7% | [3] 2% | [4] 26.4% | [5] 13.3% | [6] -5.9%

CN(C)C(=O)c1nnsc1NN=O
inactive: [1] 32% | [2] 33.7% | [3] -35.1% | [4] 8.35% | [5] -14.4% | [6] 9.35%

CC(=O)[CH-]C(C)=O.O=[N+]([O-])O.[NH-]C1CCCCC1[NH-].[Pt+4] (stereo not given)
active: [1] 97.2% | [2] 98.5% | [3] 94.3% | [4] 98% | [5] 98.8% | [6] 94.8%

Cc1ccc(C(=O)C(C)N)cc1C (stereo not given)
inactive: [1] -13.6% | [2] -13% | [3] -17.8% | [4] 15.2% | [5] 1.6% | [6] 22.4%

COc1cc(N=Nc2ccc([N+](=O)[O-])cc2)c([OH+]C)cc1[N+]#N.COc1cc(N=Nc2ccc([N+](=O)[O-])cc2)c([OH+]C)cc1[N+]#N.[Cl][Zn][Cl]
inactive: [1] 7% | [2] -1.05% | [3] -2.1% | [4] -3.15% | [5] 17.9% | [6] 12.6%

CCCCOP(=O)(OCCCC)SCl
inactive: [1] -9.4% | [2] 1.7% | [3] 3.2% | [4] 13.9% | [5] -11.1% | [6] 6%

CCOC(OC1=C(C#N)CCCC1)C(C)[Se]c1ccccc1 (stereo not given)
inactive: [1] 63% | [2] 25.2% | [3] 54.2% | [4] 41.9% | [5] 50.4% | [6] 34%

Cc1cc(N(CCCl)CCCl)ccc1C1N(Cc2ccc(N(CCCl)CCCl)cc2)CCCN1Cc1ccc(N(CCCl)CCCl)cc1
inactive: [1] 0.8% | [2] 7.8% | [3] -6.2% | [4] -5.1% | [5] -1.35% | [6] 25%

CCCCC(CC)COP(OCC(CC)CCCC)OCC(CC)CCCC (stereo not given)
inactive: [1] 22.1% | [2] -14.4% | [3] -18.9% | [4] -37.5% | [5] -7.25% | [6] -6.95%

C[N+]1(C)C2CCC1CC(OC(=O)C(CO)c1ccccc1)C2 (stereo not given)
inactive: [1] 18.7% | [2] -21.6% | [3] -6% | [4] -28.4% | [5] -51.5% | [6] -5.95%

CCOc1cc(OCC)c(OCC)cc1/C=C/[N+](=O)[O-]
active: [1] 90% | [2] 92.7% | [3] 93.7% | [4] 77% | [5] 89.5% | [6] 95.2%
